± gives the standard deviation of the averaged measurements. Over roughly 25,000 sequences, “ln(normalized median fluorescence intensity)” has its median near 7.9; the highest 2% begin near 11. Many of the other results were omitted from the sample, so the highest values are more common in it than they were.

The test system of the assay is PfAP2-I AP2 domain 3 (GST-tagged). Kind of assay: gcPBM binding intensity (ln(normalized median fluorescence intensity)); higher = stronger DNA binding. The method, boiled down: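 Binding intensity is defined as the maximum Masliner-normalised natural-log median intensity across replicate spots for either probe orientation. It was measured on an Agilent 4 × 180k array of primer-extended double-stranded 36-bp intergenic genomic probes and negative controls, to which GST-tagged P. falciparum DNA-binding domains made in E. coli were applied for 1 h in 1× PBS with 1% milk, 0.2 mg/ml BSA, 0.5% salmon testes DNA and 0.03% Triton X-100. Detection was by Alexa488 anti-GST antibody and scanning at 488 nm.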
On to “TAAAAAATAAAATACACACACATATTTATATTTATA [CACACA_site6737]”, for which the “gcPBM binding intensity (ln)” value stood at 7.41 ± 0.4.

On to ATATAAGAATAAATAGTGCAAAATAAATGATTATTT, for which the “gcPBM binding intensity (ln)” value turned out to be 10.7 ± 0.33.

In the case of “TATCATCTTAATATCGTGCACATTTATAGAACGAAA [GTGCAC_site9992]”, the “gcPBM binding intensity (ln)” value was 11 ± 0.12.

On to “AATAATAAAAAAAGTGCACACACATAATATATATAT [CACACA_site9100]”, for which the “gcPBM binding intensity (ln)” value is 9.95 ± 0.014.

Take CGTTGGTATTAAAAGGTGCAATGAAATAATATATTA: the “gcPBM binding intensity (ln)” value is 10.8 ± 0.63.

On to “TTACATACATACAAGTGTACGCATATATTAATATTA [XGTACX_site4006]”, for which the “gcPBM binding intensity (ln)” value amounted to 8 ± 0.26.

With “TTATAAAATATTTATGCATGTGAAGAATATTATAAA [TGCATGCA_site1047]”, the “gcPBM binding intensity (ln)” value was 8.42 ± 0.34.

Turning to “AAATCGTGTACATTGACACACATAATTTTTTTTATA [CACACA_site2463]”, the “gcPBM binding intensity (ln)” value was found to be 8.09 ± 0.38.

On to “AGAATTTTATTATATTGTACTTTTTATAAACCTTGT [XGTACX_site7495]”, for which the “gcPBM binding intensity (ln)” value stood at 7.7 ± 0.71.

Regarding “TTATTTTTTTTTAGAGCACACATTTTTAATAAGGTA [CACACA_site2133]”, the “gcPBM binding intensity (ln)” value came out at 9.54 ± 0.2.

Turning to “GAACAAAATTTTATATGTACATAATATTTATATATA [XGTACX_site3667]”, the “gcPBM binding intensity (ln)” value stood at 8 ± 0.2.

Take “AATTTTTTTCTCCAAGTGCATTAGAACATTAACGTA [GTGCAC_site9413]”: the “gcPBM binding intensity (ln)” value was 10.9 ± 0.53.

Regarding “TTTATTTTCCAAAGGGTGCACATAGTTAAAACGATA [GTGCAC_site9855]”, the “gcPBM binding intensity (ln)” value turned out to be 11.1 ± 0.29.

On to “TAAAAATAAAGAAAATGTACATAAATAAAAATAAAG [XGTACX_site2279]”, for which the “gcPBM binding intensity (ln)” value was determined as 8.14 ± 0.69.

As for “ACATATATTGTACATACACACCTATATAAATATCCT [CACACA_site7503]”, the “gcPBM binding intensity (ln)” value came out at 8.24 ± 0.54.

Turning to “CCCCCCGTGTTATATACACACATAATCAAATAAAAT [CACACA_site4111]”, the “gcPBM binding intensity (ln)” value amounted to 10.9 ± 0.4.

AGTTTGCATATGGAAGTGCATTACCTTGAACATCAT: the “gcPBM binding intensity (ln)” value was 11.2 ± 0.38.

Take “TATTATATTGTTCATTTACACTTTCATTTTAAAAAA [CACACA_negctrl_site260]”: the “gcPBM binding intensity (ln)” value came to 8.05 ± 0.54.

Regarding “TTTTTTTTTAATATTTGTACACAACATGAAACATTT [XGTACX_site473]”, the “gcPBM binding intensity (ln)” value amounted to 8.16 ± 0.53.

For the sequence “ATATGCACTTTTTGCACACGTATGAATAACAAAATA [CACACA_site1810]”, the “gcPBM binding intensity (ln)” value worked out at 10 ± 0.25.

For “GAATGAATGATAAATTTTTTTTTCTTTTTTTTTTTG [CACACA_negctrl_site333]”, the “gcPBM binding intensity (ln)” value came to 7.09 ± 0.59.

In the case of “TGCTTATATATACGTGCACACATATATATAAGATAT [CACACA_site8516]”, the “gcPBM binding intensity (ln)” value was found to be 10.9 ± 0.11.

In the case of “AAACAAAAAATATATACACACTAAACATAAAAAAAA [CACACA_site4185]”, the “gcPBM binding intensity (ln)” value stood at 7.81 ± 0.65.

Consider “ATCAACATTATGGTTAGTACTTAGTGAATTGTTAAT [XGTACX_site4926]”, for which the “gcPBM binding intensity (ln)” value came out at 7.63 ± 0.59.

In the case of “TAAATTTAGAAACACACACACATATATATATATATA [CACACA_site847]”, the “gcPBM binding intensity (ln)” value worked out at 9.36 ± 0.38.

In the case of “ATTTCGTAATTTATATCACACACATATATATATAAT [CACACA_site9021]”, the “gcPBM binding intensity (ln)” value was 8.06 ± 0.53.

“AATAAATATAAAAATGCACACACACTAATAAAAAAA [CACACA_site8201]”: the “gcPBM binding intensity (ln)” value is 8.67 ± 0.52.

Turning to “TAAATGAGAAGGACTGCACACTAAAATGGAAGGAGA [CACACA_site8449]”, the “gcPBM binding intensity (ln)” value is 8.23 ± 0.71.

Turning to “TTTAAATTTTAATATGCACACAAAATGTTATATTAA [CACACA_site8015]”, the “gcPBM binding intensity (ln)” value was 9.06 ± 0.13.

On to “TTTTATTTCTTTGCACCATTTTAAATACAAACAAAT [CACACA_negctrl_site1553]”, for which the “gcPBM binding intensity (ln)” value was 11.1 ± 0.79.

Consider “TTTTATAAATACACACGTACGTGTGCATAACGTTTT [XGTACX_site3199]”, for which the “gcPBM binding intensity (ln)” value is 9.465 ± 0.092.

With “TATATATATTTATGCACACAAAATATATTATATAAT [CACACA_site5955]”, the “gcPBM binding intensity (ln)” value came to 9.86 ± 0.38.

Take “TTTTTTTTTTTTGTAATACACACCACTATATGTTAT [CACACA_site1844]”: the “gcPBM binding intensity (ln)” value amounted to 8.15 ± 0.73.

In the case of “AAAAAAAAAAGACACACACACACATACACATACATA [CACACA_site7362]”, the “gcPBM binding intensity (ln)” value was determined as 7.96 ± 0.29.

For “TTTAATTTATATTTTGTGCACATCTTATTATATATA [GTGCAC_site9630]”, the “gcPBM binding intensity (ln)” value stood at 10.5 ± 0.21.

Regarding “GAACTTTACAACCCAACACACAAAAAAGAAAAGAAA [CACACA_site1717]”, the “gcPBM binding intensity (ln)” value was found to be 7.87 ± 0.46.

“TTTTTTTTTTTTTTTGTGCACAATATAATTTTTAAT [GTGCAC_site9747]”: the “gcPBM binding intensity (ln)” value turned out to be 10.9 ± 0.52.

In the case of “AAAAAAAAAAAAAAAAAAAGAAAAGAAAATAGGGTT [GTGCAC_negctrl_site421]”, the “gcPBM binding intensity (ln)” value was determined as 8.96 ± 0.22.

Regarding “TATTAATTATATTTATGTACATAATCATATTATTAT [XGTACX_site7938]”, the “gcPBM binding intensity (ln)” value was found to be 7.66 ± 0.39.

Consider “CTTAATAAGAATAAATGTACAAGGGATAAAAAATTT [XGTACX_site3213]”, for which the “gcPBM binding intensity (ln)” value is 8.02 ± 0.73.

As for “ACGTTACATACATATACACACACATATATATATATA [CACACA_site8203]”, the “gcPBM binding intensity (ln)” value turned out to be 9.22 ± 0.39.

“TATATTATTTATTTTTGTACATATTATGAATGAATA [XGTACX_site3971]”: the “gcPBM binding intensity (ln)” value came to 7.73 ± 0.33.

In the case of “ATTCAATATATATACACACACACTTTTAATAATTAA [CACACA_site3770]”, the “gcPBM binding intensity (ln)” value turned out to be 8.1 ± 0.43.

With “AAGGATATAACATACACACACACACGGATATAAATA [CACACA_site7867]”, the “gcPBM binding intensity (ln)” value was 7.91 ± 0.6.

As to CTGTACACTTAAACGGTGCAAAAAGAAAAAAAAGAA, the “gcPBM binding intensity (ln)” value turned out to be 11 ± 0.38.

For the sequence “AATATAAATAAAAACACACACAATGGTACATATATA [CACACA_site3671]”, the “gcPBM binding intensity (ln)” value was determined as 7.84 ± 0.54.

For the sequence “CAGCTCTTAAAAATTACACACATATACACATATATA [CACACA_site9073]”, the “gcPBM binding intensity (ln)” value worked out at 7.5 ± 0.54.

Consider “TGAACATCATTTTTATGTACACACACATATACGTTG [XGTACX_site3864]”, for which the “gcPBM binding intensity (ln)” value was found to be 7.96 ± 0.28.

Turning to “ACAATGAAATATTCATGTACATATAAATAATAGTGT [XGTACX_site3762]”, the “gcPBM binding intensity (ln)” value worked out at 7.93 ± 0.42.

On to “TATTATAATATATTTGTGCACATAATATCTCCGCTA [GTGCAC_site9799]”, for which the “gcPBM binding intensity (ln)” value came out at 10.91 ± 0.049.

Consider “TGTGTTCATATATGCACACGCATATATATTATTGTT [CACACA_site3822]”, for which the “gcPBM binding intensity (ln)” value came to 9.1 ± 0.25.

Take “AAATAACAAAAGAAGGTGCTCATAAAAATTCATACA [GTGCAC_site9864]”: the “gcPBM binding intensity (ln)” value is 8.51 ± 0.28.

As for “TATGTGTGACAAAATTGTACGGTCTCTTTATTTTGT [XGTACX_site2679]”, the “gcPBM binding intensity (ln)” value is 7.72 ± 0.54.

On to “ATATATATATTATATGCACACTAATAAGACTATTTA [CACACA_site5880]”, for which the “gcPBM binding intensity (ln)” value turned out to be 9.66 ± 0.11.

Regarding “TTCTTCTGTTTTATTACACACCATTTTGTGGATACA [CACACA_site5181]”, the “gcPBM binding intensity (ln)” value worked out at 8.38 ± 0.71.

On to CTAAATTATAGATCAGTGCAATTTAATATGAGTCCA, for which the “gcPBM binding intensity (ln)” value came out at 8.91 ± 0.22.

Turning to “GAAATAATTTCATATACACACATATACATACATACA [CACACA_site1358]”, the “gcPBM binding intensity (ln)” value is 8.44 ± 0.72.

With “AGAAGAAAAGTAAAAAGTACATTATTCATGGCCTAT [XGTACX_site5601]”, the “gcPBM binding intensity (ln)” value is 7.46 ± 0.7.

In the case of “GTTCCAGGCATTCGTGCGCACAAATAGAAACAATTA [GTGCAC_site9824]”, the “gcPBM binding intensity (ln)” value stood at 11.15 ± 0.035.

Turning to “TAATTAGATTATTTTTGTACATATTATTATAGGTTA [XGTACX_site2077]”, the “gcPBM binding intensity (ln)” value was 7.59 ± 0.26.

(Values after the supplement of paper PMC11417369.)
